Laboratory results taken from PMC5540273 (PLoS ONE, 2017).

Tested on: T1, VEGFR2
T1 construct: gene KDR
Conditions: concentration: 1 μM, replicates: in singlicate; n = 1
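Also: KINOMEscan kinase panel screen.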

**Q.** For `Clc1ccc(-c2cc(-c3c[nH]nc3-c3ccccn3)ccn2)cc1` [GW681251], which “%Inh” value is on record?
**A.** 0%

**Q.** With `Fc1ccc(Nc2nccc(-c3c(-c4ccc(Cl)cc4)nn4ncccc34)n2)cc1F` [GW829058] as the molecule, how does the “%Inh” value read?
**A.** 25%

**Q.** `CS(=O)(=O)CCNCc1ccc(-c2ccc3ncnc(Nc4ccc(OCc5ccccc5)c(Cl)c4)c3c2)o1.Cl` [GW574783] was tested. Which “%Inh” value did it give?
**A.** 0%

**Q.** `CN1c2ccc(-c3ccc(C(=O)NCCO)cc3)cc2-c2[nH]ncc2S1(=O)=O` was tested. Which “%Inh” value did it give?
**A.** 44%

**Q.** `CCc1nc(-c2cccc(N(C)S(=O)(=O)c3ccccc3)c2)c(-c2ccnc(Nc3ccc(N4CCN(C(C)=O)CC4)nc3)n2)s1` [GSK1645895] was tested. Which “%Inh” value did it give?
**A.** 31%

**Q.** Which “%Inh” value does the source give for `Oc1ccc2ncnc(Nc3ccc(OCc4ccccc4)cc3)c2c1` [GI262866] here?
**A.** 0%

**Q.** `Cc1ccc(NC(=O)c2cccc(C#N)c2)cc1-c1ccc(C(=O)Nc2ccncc2)cc1` [GSK1398463] was tested. Which “%Inh” value did it give?
**A.** 11%

**Q.** Which “%Inh” value does the source give for `CC(C)(C)OC(=O)NC1CCCN(c2cc(-c3ccc4c(N)n[nH]c4c3)nc(N)n2)C1` (stereo not drawn) [GSK2286096] here?
**A.** 0%

**Q.** For `COc1ccc(Nc2nccc(N3CCC(NC(=O)Nc4ccc5c(c4)OCO5)C3)n2)cc1` (stereo not drawn) [GSK1379745], which “%Inh” value is on record?
**A.** 0%

**Q.** How did the “%Inh” value turn out when `COc1ccc(NC(=O)Nc2ccc(C)c(-c3ccc(C(=O)Nc4ccncc4)cc3)c2)cc1` [GSK1398475] was run?
**A.** 0%

**Q.** How did the “%Inh” value turn out when `Cn1ccc2ncnc(Oc3ccc(NC(=O)Nc4cccnc4)c(Cl)c3)c21` was run?
**A.** 74%

**Q.** `Fc1cccc(COc2ccc(Nc3ncnc4cc[nH]c34)cc2Cl)c1` was tested. Which “%Inh” value did it give?
**A.** 16%

**Q.** How did the “%Inh” value turn out when `Cl.Cl.c1ccc(-c2cc3ccncc3cc2OC2CCNCC2)cc1` [GSK1122999] was run?
**A.** 0%

**Q.** How did the “%Inh” value turn out when `Cc1cccc(-c2nc(Nc3ccc4[nH]nnc4c3)c3ccccc3n2)n1` [GW867587] was run?
**A.** 0%

**Q.** How did the “%Inh” value turn out when `COc1cc2c(Nc3cccc(NC(=O)c4ccccc4)c3)ncnc2cc1OCCCN1CCOCC1` [GSK223810] was run?
**A.** 28%

**Q.** For `Nc1nccc2scc(-c3ccc4c(c3)CCN4C(=O)Cc3cc(F)ccc3F)c12` [GSK2587663], which “%Inh” value is on record?
**A.** 0%

**Q.** With `COc1ccc(NC(=O)c2ccc(-c3cc(-c4nnc(C)o4)ccc3C)cc2)cc1` [GW595885] as the molecule, how does the “%Inh” value read?
**A.** 0%

**Q.** With `FC(F)(F)c1ccc(-c2nn3ncccc3c2-c2ccnc(Nc3cccc(C(F)(F)F)c3)n2)cc1` [GW828205] as the molecule, how does the “%Inh” value read?
**A.** 0%

**Q.** Which “%Inh” value does the source give for `NC(=O)c1sc(-n2cnc3ccccc32)cc1OCc1ccccc1F` [GSK1024306] here?
**A.** 6%

**Q.** `Cl.O=S(=O)(c1cccc(F)c1)c1ccc(Nc2ncnc3cc(Br)sc23)cc1Cl` [GSK306886] was tested. Which “%Inh” value did it give?
**A.** 3%

**Q.** `CCCc1ccc(S(=O)(=O)NC2CCN(c3ccnc(Nc4ccc(OC)cc4)n3)C2)cc1` (stereo not drawn) [GSK1379737] was tested. Which “%Inh” value did it give?
**A.** 0%

**Q.** For `CCn1c(-c2ccncc2)nc2cnccc21` [SB-735216], which “%Inh” value is on record?
**A.** 24%

**Q.** How did the “%Inh” value turn out when `O=C(CCO)NCCn1ccc2ncnc(Nc3ccc(Oc4cccc(C(F)(F)F)c4)c(Cl)c3)c21` was run?
**A.** 0%

**Q.** `Cl.Fc1ccccc1COc1ccc(Nc2ncnc3ccc(-c4nnc(C(F)(F)F)o4)cc23)cc1Cl` [GW424170] was tested. Which “%Inh” value did it give?
**A.** 4%

**Q.** With `Cn1cc(-c2ccc3c(c2)CCN3C(=O)Cc2cccc(C(F)(F)F)c2)c2c(N)ncnc21` [GSK2606414] as the molecule, how does the “%Inh” value read?
**A.** 0%

**Q.** How did the “%Inh” value turn out when `CNc1nccc(-c2c(-c3ccc(F)cc3)ncn2C2CCN(C)CC2)n1` [SB-222903] was run?
**A.** 0%

**Q.** For `Cl.Cn1ccc(-c2cccc(Nc3ccnc4cc(-c5nccs5)ccc34)c2)n1` [GW525701], which “%Inh” value is on record?
**A.** 0%

**Q.** How did the “%Inh” value turn out when `Fc1ccc(-c2ncn(CCCNCc3ccccc3)c2-c2ccncc2)cc1` was run?
**A.** 0%

**Q.** Which “%Inh” value does the source give for `C[C@@H]1CCN(C(=O)CO)C[C@@H]1N(C)c1ncnc2[nH]ccc12` here?
**A.** 0%

**Q.** `CC(C)(C)c1ccc(-n2cnc3c(N)ncnc32)cc1` [SKF-97263] was tested. Which “%Inh” value did it give?
**A.** 11%

**Q.** How did the “%Inh” value turn out when `COc1ccc(-c2oc3ncnc(N)c3c2-c2ccc(OC)cc2)cc1` [SB-589132] was run?
**A.** 16%

**Q.** For `FC(F)(F)c1cc(Nc2nccc(-c3c(-c4ccc(Cl)cc4)nn4ncccc34)n2)ccc1Cl` [GW829351], which “%Inh” value is on record?
**A.** 0%

**Q.** How did the “%Inh” value turn out when `O=C(Nc1ccccc1F)NC1CCN(c2ccnc(Nc3ccc(F)cc3)n2)C1` (stereo not drawn) [GSK1379722] was run?
**A.** 0%

**Q.** `O=C(NCCCN1CCCC1=O)c1cnc(NCc2cc(Cl)ccc2Cl)nc1NC1CCNCC1` was tested. Which “%Inh” value did it give?
**A.** 0%

**Q.** How did the “%Inh” value turn out when `Cl.c1ccc(Cn2ncc3cc(Nc4ncnc5ccccc45)ccc32)cc1` [GW273749] was run?
**A.** 20%

**Q.** For `Fc1cccc(COc2ccc(Nc3ncnc4sc(-c5ccc[nH]5)cc34)cc2Cl)c1` [GW707818], which “%Inh” value is on record?
**A.** 8%
